Out of some 1,900 compounds screened, about 1,000 (53%) were called active.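 Rule for the calls: active = mean PP1 inhibition above a set limit taken from the earlier primary screen (cut at about 15% in these data); inactive = the rest.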 The set was probably picked from earlier hits. The list is a sample of the results.

The target in this assay is Serine/threonine-protein phosphatase PP1-alpha catalytic subunit (Homo sapiens) (UniProt P62136). Nature of the assay: PP1 phosphatase inhibitors, confirmation, biochemical, fluorescence, OMFP substrate, triplicate (AID 2358). The settings on record: purified PP1alpha, at 6.7 µM, hits give high values.
Chain of Serine/threonine-protein phosphatase PP1-alpha catalytic subunit (Homo sapiens) (P62136 whole entry, looked up): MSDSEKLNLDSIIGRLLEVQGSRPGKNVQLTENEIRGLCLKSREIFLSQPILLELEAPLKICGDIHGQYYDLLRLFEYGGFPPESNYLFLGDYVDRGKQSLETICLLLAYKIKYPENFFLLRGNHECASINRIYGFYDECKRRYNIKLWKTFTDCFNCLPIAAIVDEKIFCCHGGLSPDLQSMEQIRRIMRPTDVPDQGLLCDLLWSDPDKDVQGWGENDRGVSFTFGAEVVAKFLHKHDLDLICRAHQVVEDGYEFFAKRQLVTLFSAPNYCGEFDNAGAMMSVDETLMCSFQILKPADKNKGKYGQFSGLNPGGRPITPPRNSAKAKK
For `O=c1[nH]c(CN2CC=C(c3ccccc3)CC2)nc2scc(-c3cccs3)c12`, the inhibition was 19.9% (active).
In the case of `CCOP(=O)(OCC)C(O)c1ccc(OC)cc1OC` (stereo not drawn) it was -5.49% (inactive).
Consider `O=C(O)c1ccccc1NC(=O)C1C2CCC(O2)C1C(=O)O` (stereo not drawn), for which the inhibition is 13.2% (inactive).
